Measured values taken from PubChem BioAssay (NCI).
Where “and” joins values, the source holds several entries; their conditions need not be identical. Equal entries are not always repeated. About 83,000 compounds went through this panel and 20% of them were active in at least one assay; those are over-represented in the sample as a whole.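 Interpretation: 100, growth as untreated; towards 0, rising growth inhibition; 0, no net growth; 0 to -100, cell death. Compounds scoring below 10 were considered active.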 Values without a mark were called inactive. Calls of active or inactive are those of the source. Where a SMILES comes first, the peptide text is derived from it. The star is where a group is joined. Trt = c1ccc(C(c2ccccc2)(c2ccccc2)*)cc1; Cbz = O=C(OCc1ccccc1)*

System: UACC-62 melanoma
Experiment: NCI-60 one-dose screen, 48 h (100 = growth as untreated, 0 = no growth, -100 = all killed)
Settings: 10 µM
Method: Growth inhibition of the UACC-62 human tumor cell line is measured as a screen for anti-cancer activity. Cells are grown in 96 well plates and exposed to the test compound for 48 hours. Compounds are tested at a single concentration, which is 10^-5 M for most compounds. The reported endpoint is percent growth (GI% or GIPRCNT), where numbers from 0 - 100% represent growth inhibition, and numbers from -100% - 0 represent cell death. For example, a value of 40 represents 60% growth inhibition. A value of 0 means no net growth occurred over the course of the experiment. A value of -40 indicates 40% of cells at the beginning of the experiment died by the end of the experiment. A value of -100 means all cells are dead at the end of the experiment.
NCI-60 Human Tumor Cell Lines Screen was performed using the standard one-dose NCI protocol, which is described in more detail at https://dtp.cancer.gov/discovery_development/nci-60/default.htm.
Compounds with GIPRCNT values below 10 were considered active. Activity score was based on GIPRCNT using the following formula: […]
Score is 0 for GIPRCNT values of 100 or above, 50 for GIPRCNT values of 0, and 100 for GIPRCNT values of -100.

Structure (SMILES) | growth
CN(C)C(=O)c1ccc(SC(=S)NCc2ccccc2)cc1 | 103%
O=C(Nc1cccc(Br)c1)Oc1cccc2cccnc12 | 97.5%
COc1ccc(-c2cscc2N)cc1 | 43.4%
O=C(O)c1c(Cl)c(Cl)c(Cl)c(Cl)c1-c1c2cc(I)c(=O)c(I)c-2oc2c(I)c(O)c(I)cc12 | 98.8% and 107% and 96.1%

Same assay, conditions: 10 µM unless noted

Structure (SMILES) | growth
Cc1ccc(NS(=O)(=O)c2ccc(C)cc2)cc1 | 91% and 99.2%
CCC(=O)Sc1ccccc1C(=O)Nc1ccc(Cl)cc1 | 54.1%
O=C(Nc1ccc(F)cc1)ON=C1CCCCC1 | 54.5% [100 µM]
COc1ccc2nc3cc(Cl)ccc3c(NCCNc3c4ccc(Cl)cc4nc4ccc(OC)cc34)c2c1 | -88.4% (active)
O=C1c2cccnc2-c2nccc3c2c1nc1cc(Br)ccc13 | -95.1% (active) and -74.6% (active)
O=C1NC(=O)/C(=C/C=C/c2ccccc2)S1 | 1.33% (active)
CCN(CC)CC(C)(C)C(=O)/C=C/c1ccc(Cl)c(Cl)c1 | -56.2% (active)
Cc1ccnc2c1ccc1c(C)ccnc12 | 2.66% (active)
O=C(/C=C\c1ccccc1)N1c2ccccc2CC1c1c[nH]c2ccccc12 (stereo not given) | 48.9%
CCC1OC(OC)C=CC1=O (stereo not given) | 85%
Cc1ccc2c(ccc3c[n+]4c5ccccc5ccc4n32)c1 | -48.9% (active)
COc1ccccc1OC(=O)Oc1ccccc1OC | 100% and 96.4%
N#CC1C(=O)SC2c3ccccc3C(=O)c3ccccc3C12 (stereo not given) | 89.2%
O=C(Nc1ccccc1)c1cc(Cl)ccc1O | 34.1%
CNc1ccc2c(c1)c1ccccc1n2C | 100%
CCN1/C(=C\c2cc[n+](CC)c3ccccc23)C=Cc2ccccc21 | -21.4% (active)

Structure (SMILES) | growth
Cc1cc(C(C)(CC(C)C)c2ccc(O)c(C)c2)ccc1O | 71.1%
C[n+]1c(/C=C/c2ccc([N+](=O)[O-])cc2)ccc2ccccc21 | 95.6%
CC(=O)C(=Cc1ccc(C=C(C(C)=O)C(C)=O)cc1)C(C)=O | -41.6% (active)
Nc1ccc(SSc2ccc(N)cc2)cc1 | 91.1%
O=C(Oc1cccc2cccnc12)c1ccccc1 | 97.6% and 106%
CN=C(N)N/N=C(\C)c1ccc2c(c1)Cc1cc(/C(C)=N/NC(N)=NC)ccc1-2 | -78.3% (active)
NC(=S)N/N=C/c1ccc(Cl)s1 | 101%
O=C1C=CC(=O)N1C1c2ccccc2-c2ccccc21 | 102%
S=C(N/N=C/c1ccccn1)Nc1ccccn1 | 1.53% (active)
CCOC(=O)/C(=C\c1ccc(-c2ccccc2)cc1)C(C)=O | 94.6%
COC(=O)C(CSC(c1ccccc1)(c1ccccc1)c1ccccc1)NC(=O)C(CC(N)=O)NC(=O)OCc1ccccc1 (stereo not drawn) (Cbz-Asn-Cys(Trt)-OMe; configuration not given here) | -11.7% (active)
CC1SC(=S)N(c2ccc(Cl)cc2)C1=O (stereo not given) | 82.5% and 70.1%
N#CSCc1ccc(Cl)c(CSC#N)c1 | 57.3%
CCCCCC(CCCCC)C(=O)O | 94.4%
CCC(c1cccc(O)c1)C(CC)c1cccc(O)c1 (stereo not given) | 30.1%
CCOC(=O)/C=C/c1ccc([N+](=O)[O-])o1 | 32.6%

Same assay, conditions: 100 µM

Structure (SMILES) | growth
CN(C)C(=O)c1ccc(SC(=S)NCc2ccccc2)cc1 | 1.05% (active)
O=C(Nc1cccc(Br)c1)Oc1cccc2cccnc12 | 11.7%
COc1ccc(-c2cscc2N)cc1 | -9.3% (active)
O=C(O)c1c(Cl)c(Cl)c(Cl)c(Cl)c1-c1c2cc(I)c(=O)c(I)c-2oc2c(I)c(O)c(I)cc12 | -41.3% (active)
